Screens deposited in PubChem BioAssay by Broad Institute.
C diff HTS: C. difficile growth inhibitors, primary screen, HTS | Clostridium difficile clinical isolate growth, OD600, 24 h; hits give low values | growth activity, negative = inhibition, % at 16 µg/mL (by protocol) | 86,000 tested, 0.25% active | AID 1259249, 2017;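 active means mean growth activity at or below -80% and every replicate also at or below -80%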
Pf Dd2 inh: P. falciparum Dd2 growth inhibitors, primary screen, SYBR Green fluorescence, single dose replicates; 72 h; hits give low values; 94,000 tested, 2.3% active; activity change, % at 10 µM; AID 1159554, 2015; in the data active means activity change below about -80%
T cruzi growth: T. cruzi intracellular proliferation inhibitors, primary screen, cell-based, beta-gal Tulahuen parasites, NIH3T3 host, luminescence. 77,000 tested, 5.9% active. T. cruzi beta-gal in NIH3T3, GalScreen luminescence, 90 h. inhibition, % at 8.34 µM;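 active means mean inhibition above about 93%, with at least 55% of replicates each passing it, limit read from the data, passing the limit was not always enough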
A number is an active result; - = inactive; . = not tested or not shown; ! = not active in a repeat. In the library only some 6.8% were active in any assay of this set; here they are far more common.

SMILES	C diff HTS	Pf Dd2 inh	T cruzi growth
CN1C(=O)c2cc(NC(=O)C3CCOCC3)ccc2OC[C@@H]2O[C@@H](CC(=O)NC3CCCC3)CC[C@@H]21	-	-	-
C[C@@H]1CN([C@@H](C)CO)C(=O)Cc2cc(NC(=O)Nc3ccc4c(c3)OCO4)ccc2O[C@H]1CN(C)Cc1ccc2c(c1)OCO2	-	-87.3	-
CC(C)NC(=O)N(C)C[C@@H]1Oc2ccc(NC(=O)Nc3cccc4ccccc34)cc2CC(=O)N([C@H](C)CO)C[C@@H]1C	-	-	-
CC(C)NC(=O)Nc1ccc2c(c1)C(=O)N([C@@H](C)CO)C[C@@H](C)[C@H](CN(C)C(=O)Nc1cccc3ccccc13)OCCCC[C@H](C)O2	-	-86	-
C[C@@H](O)C#Cc1ccc([C@H]2[C@@H](CO)N3CCCCN(S(=O)(=O)Cc4ccccc4)C[C@@H]23)cc1	-	-	-
C[C@@H]1CCCCO[C@@H](CN(C)C(=O)Nc2cccc3ccccc23)[C@H](C)CN([C@@H](C)CO)C(=O)c2cc(NC(=O)C3CCCCC3)ccc2O1	-	-83	-
C[C@@H]1CN([C@H](C)CO)C(=O)Cc2cc(NC(=O)NC3CCCCC3)ccc2O[C@H]1CN(C)C	-	-	.
C[C@H]1CCCCO[C@H](CN(C)C(=O)Nc2cccc3ccccc23)[C@@H](C)CN([C@@H](C)CO)C(=O)c2cc(NC(=O)C3CCCCC3)ccc2O1	-	-86	-
Cc1noc(C)c1S(=O)(=O)N(C)C[C@@H]1OCCCC[C@@H](C)Oc2ccc(NC(=O)Nc3cccc4ccccc34)cc2C(=O)N([C@H](C)CO)C[C@@H]1C	-	-	-
C[C@@H]1CN([C@@H](C)CO)S(=O)(=O)c2ccc(C3=CCCCC3)cc2O[C@@H]1CN(C)Cc1ccccc1F	-	-	.
C[C@@H]1CCCCO[C@@H](CN(C)C)[C@H](C)CN([C@@H](C)CO)C(=O)c2cc(NC(=O)Nc3ccccc3)ccc2O1	-	-	-
CO[C@@H]1CN(C)C(=O)c2cc(NC(=O)Nc3ccccc3F)ccc2OC[C@H](C)N(Cc2ccccc2C(=O)O)C[C@@H]1C	.	-	.
COc1cc(CN2C[C@@H]3N[C@H](C2)C3c2ccc(/C=C/c3ccccc3)cc2)cc(OC)c1 (stereo partly specified)	-	-88.3!	.
COc1ccccc1C#Cc1ccc2c(c1)O[C@H](CN(C)Cc1cncnc1)[C@@H](C)CN([C@@H](C)CO)S2(=O)=O	-	-	-
Cc1ccc(-c2ccccc2[C@H]2[C@@H](C#N)N(c3ncc(-c4ccccc4)s3)[C@H]2CO)cc1	-	-	.
COc1ccc(NC(=O)N(C)C[C@H]2Oc3c(NC(=O)c4nc5ccccc5s4)cccc3C(=O)N([C@H](C)CO)C[C@H]2C)cc1	-	-	-
O=C(c1cccc(F)c1)N1CC(=O)N2[C@@H](CO)[C@H](c3ccc(/C=C/c4ccccc4)cc3)[C@@H]2C1	-	-	.
Cc1noc(C)c1S(=O)(=O)Nc1ccc2c(c1)C(=O)N([C@@H](C)CO)C[C@@H](C)[C@@H](CN(C)C(=O)Nc1ccc3c(c1)OCO3)OCCCC[C@H](C)O2	-	-	-
O=C(N[C@H]1CC[C@H](CCNS(=O)(=O)c2ccccc2Cl)O[C@@H]1CO)c1ccccc1	-	-	-
C[C@@H]1CN([C@@H](C)CO)C(=O)c2cc(C#CCc3ccccc3)cnc2O[C@H]1CN(C)CC1CCOCC1	-	-	-
Cc1ccc(S(=O)(=O)N(C)C[C@@H]2OCCCC[C@@H](C)Oc3ccc(NS(=O)(=O)c4cccs4)cc3C(=O)N([C@H](C)CO)C[C@@H]2C)cc1	.	-	-
C[C@H]1CN([C@@H](C)CO)C(=O)c2cc(-c3ccc(C(=O)N(C)C)cc3)cnc2O[C@H]1CN(C)C(=O)C1CC1	-	-	-
C[C@H](CO)N1C[C@H](C)[C@H](CN(C)C(=O)Nc2cccc3ccccc23)Oc2ccc(NC(=O)Cc3cn(C)c4ccccc34)cc2CC1=O	-	-85	-
CCCN(C)C[C@@H]1Oc2ncc(C#Cc3ccc(OC)c(OC)c3)cc2C(=O)N([C@H](C)CO)C[C@@H]1C	-	-82.3	-
COCC(=O)Nc1ccc2c(c1)C(=O)N(C)[C@H]1CC[C@H](CC(=O)O)O[C@H]1CO2	-	-	-
SMILES	C diff HTS	Pf Dd2 inh	T cruzi growth
COc1ccccc1C#Cc1ccc([C@H]2[C@@H](C#N)N(C(=O)C3CCCC3)[C@H]2CO)cc1	-	-97	.
C[C@@H]1CN([C@@H](C)CO)C(=O)Cc2cc(NC(=O)Cc3cn(C)c4ccccc34)ccc2O[C@H]1CN(C)Cc1ccc(Oc2ccccc2)cc1	-	-90	-
C[C@@H]1CN([C@@H](C)CO)C(=O)c2cccc(NC(=O)NC3CCCCC3)c2O[C@@H]1CN(C)C(=O)NC1CCCCC1	-	-	-
C[C@@H]1CCCCO[C@@H](CN(C)Cc2ccc(C(F)(F)F)cc2)[C@H](C)CN([C@@H](C)CO)C(=O)c2cc(NC(=O)Cc3ccccc3)ccc2O1	.	-86	-
C[C@@H]1CN([C@H](C)CO)C(=O)c2cc(C#CCN(C)C)cnc2O[C@H]1CN(C)Cc1cccc(F)c1	-	-	-
CCNC(=O)C[C@@H]1CC[C@@H]2[C@H](COC[C@H](O)CN2C(=O)Nc2ccc(Cl)c(Cl)c2)O1	.	-	-
CC(C)NC(=O)N(C)C[C@H]1OCCCC[C@H](C)Oc2ccc(NC(=O)Cc3ccccc3)cc2C(=O)N([C@H](C)CO)C[C@H]1C	-	-	-
O=C(C[C@H]1C[C@@H]2c3cc(NC(=O)Nc4ccc(C(F)(F)F)cc4)ccc3O[C@@H]2[C@H](CO)O1)NCc1ccc2c(c1)OCO2	-	-	-
Cc1ccc(S(=O)(=O)N(C)C[C@@H]2OCCCC[C@@H](C)Oc3ccc(NC(=O)NC4CCCCC4)cc3C(=O)N([C@@H](C)CO)C[C@@H]2C)cc1	-	-86	-
C[C@@H]1CN([C@H](C)CO)C(=O)c2cc(C3=CCCCC3)cnc2O[C@H]1CN(C)Cc1ccccc1C(=O)O	-	-	-
CCCN(C)C[C@@H]1Oc2cc(C#Cc3cccnc3)ccc2S(=O)(=O)N([C@@H](C)CO)C[C@H]1C	-	-88.6	-
CN(C)C(=O)C[C@@H]1CC[C@@H]2[C@H](COC[C@@H](O)CN2S(=O)(=O)c2ccccc2)O1	-	-	.
Cc1ccc(-c2ccc([C@@H]3[C@H](CO)N4CCCCN(S(=O)(=O)c5ccccc5C)C[C@@H]34)cc2)cc1	-	-81.8	-
C[C@@H]1CCCCO[C@H](CN(C)C(=O)Nc2ccc(F)cc2)[C@@H](C)CN([C@@H](C)CO)C(=O)c2cc(NC(=O)C3CCCCC3)ccc2O1	-	-86.4	-
C[C@H](CO)N1C[C@H](C)[C@H](CN(C)Cc2ccc(C(=O)Nc3ccccc3N)cc2)Oc2ccc(NC(=O)Nc3ccc(C(F)(F)F)cc3)cc2C1=O	-	-80.3	.
C[C@H](CO)N1C[C@H](C)[C@@H](CN(C)Cc2ccccc2)OCCCC[C@H](C)Oc2ccc(NS(=O)(=O)c3ccc(F)cc3)cc2C1=O	-	-	-
O=S(=O)(c1cccs1)N1CCCCN2[C@@H](CO)[C@@H](c3ccc(Br)cc3)[C@@H]2C1	-	-	-
CCN(C[C@@H]1N[C@@H](CO)[C@@H]1c1ccccc1)C(=O)c1ccncc1	-	-	-
C[C@@H]1CN([C@@H](C)CO)C(=O)Cc2cc(NS(C)(=O)=O)ccc2O[C@H]1CN(C)S(C)(=O)=O	-	-	-
CC(C)NC(=O)Nc1cccc2c1O[C@H](CN(C)Cc1ccc(C(=O)Nc3ccccc3N)cc1)[C@H](C)CN([C@@H](C)CO)C2=O	-	-84	.
C[C@@H]1CN([C@@H](C)CO)C(=O)c2cc(NC(=O)Nc3ccccc3)ccc2O[C@@H]1CN(C)Cc1ccc(C(=O)Nc2ccccc2N)cc1	-	-83.5	-
